Measurements from the supplement of paper PMC7156485.
A number with no mark means an inactive call.

system: TDF; assay: H1.0 immunofluorescence intensity relative to DMSO (% of DMSO); higher = stronger H1.0 induction, active = 120 or more; conditions: concentration: 10 µM; 24 h
Method in brief: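 H1.0 nuclear intensity or cell number is expressed as percent of the plate control, with the median of replicates taken. HCC1569 and TDF cells were treated with compounds at 10 µM for 24 h at 37 °C, in triplicate, then fixed and immunostained for H1.0 with DAPI as a nuclear stain. HCC1569 values were smoothed to correct for positional effects.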
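Further: TDF is a line of transformed human dermal fibroblasts of mesenchymal origin.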

SMILES	H1.0 immunofluorescence intensity
COc1ccc2c(c1)=NC1=C(C)NCCC=21 [Harmaline]	97.5
COc1ccc2c(c1)C13CCCCC1C(C2)N(C)CC3 (centres undefined) [Dextromethorphan]	102
C=CCN1CCC23c4c5ccc(O)c4OC2C(=NNC(=O)c2ccccc2)CCC3(O)C1C5 (centres undefined) [Naloxone benzoylhydrazone]	101
CN1C2CCC1CC(OC(c1ccccc1)c1ccccc1N)C2 (centres undefined) [Aminobenztropine]	94.1
CC1OC(=O)C(C(C)C)NC(=O)C(C(C)C)OC(=O)C(C(C)C)NC(=O)C(C)OC(=O)C(C(C)C)NC(=O)C(C(C)C)OC(=O)C(C(C)C)NC(=O)C(C)OC(=O)C(C(C)C)NC(=O)C(C(C)C)OC(=O)C(C(C)C)NC1=O (centres undefined) [Valinomycin]	108
CCCN(CCC)C(=O)Cc1c(-c2ccc(Cl)cc2)nc2c(Cl)cc(Cl)cn12	102
C[N+](C)(C)CC#CCOC(=O)Nc1cccc(Cl)c1.[Cl-]	94.4
[Cl-].c1ccc2c(c1)[I+]c1ccccc1-2 [Diphenyleneiodonium chloride]	123 (active)
Br.CN1C2CC(OC(=O)C(CO)c3ccccc3)CC1C(O)C2 (centres undefined) [Anisodamine]	101
CC=C(C)C(=O)OC1C(C)=C2C(C1OC(=O)CCCCCCC)C(C)(OC(C)=O)CC(OC(=O)CCC)C1(O)C2OC(=O)C1(C)O (centres undefined) [Thapsigargin]	130 (active)
CCC1CN2CCc3cc(OC)c(OC)cc3C2CC1CC1NCCc2cc(OC)c(OC)cc21.Cl.Cl (centres undefined) [Emetine dihydrochloride hydrate]	114
O=C1NC(=O)c2c1c1c3ccccc3[nH]c1c1[nH]c3ccccc3c21	79.9
O=C1CCCN1CC#CCN1CCCC1 [Oxotremorine]	88.5
CN1C2CC(=O)CC1C(O)C2 (centres undefined) [6-Hydroxytropinone]	88.5
COC1=C(OC)C(=O)C(=C2C(C)=C(C(=O)O)NC(c3ccc4c(n3)C(=O)C(N)=C(OC)C4=O)=C2N)C=C1 [Streptonigrin]	171 (active)
Cl.Cl.c1ccc(CCCN2CCN(CCOC(c3ccccc3)c3ccccc3)CC2)cc1	103
CCCN(CCC)C1CCc2ccc(O)cc2C1 (racemic)	88.7
CC1=C(O)C(=O)C2OC2C1=O (single isomer, unassigned; (-))	96.7
O=C(NCCN1CCC2(CC1)C(=O)NCN2c1cccc(F)c1)c1ccc(F)c(F)c1	110
CCN(CC)C(=O)NC1CC2c3cccc4[nH]cc(c34)CC2N(C)C1 (stereo not drawn) [R(+)-Terguride]	91.9

SMILES	H1.0 immunofluorescence intensity
COc1ccc2c(c1OC)C(=O)OC2C1c2cc3c(cc2CCN1C)OCO3 (centres undefined)	90.5
CC(=O)OC1C(=O)C2(C)C(O)CC3OCC3(OC(C)=O)C2C(OC(=O)c2ccccc2)C2(O)CC(O)C(C)=C1C2(C)C (centres undefined) [Baccatin III]	111
Cl.NCCc1c[nH]c2ccccc12 [Tryptamine hydrochloride]	95.5
Cl.Clc1ccc(N2CCN(Cc3c[nH]c4ncccc34)CC2)cc1 [L-745,870 hydrochloride]	115
CC(C)C1(NC(=O)C2CC3c4cccc5[nH]cc(c45)CC3N(C)C2)OC2(O)C3CCCN3C(=O)C(Cc3ccccc3)N2C1=O (centres undefined) [Dihydroergocristine]	90.4
CS(=N)(=O)CCC(N)C(=O)O [L-Methionine sulfoximine]	92.5
CCCN1CCCC(c2cccc(O)c2)C1.Cl (stereo not drawn) [S(-)-3PPP hydrochloride]	94.8
Cl.NN=C(N)N [Aminoguanidine hydrochloride]	93.8
CC1=C(O)C(=O)C=C2C1=CC=C1C2(C)CCC2(C)C3CC(C)(C(=O)O)CCC3(C)CCC12C (centres undefined) [Celastrol]	120
CS(=O)(=O)O.O.Oc1ccc2c3c1OC1c4oc5ccccc5c4CC4(O)C(C2)N(CC2CC2)CCC314 (centres undefined) [Naltriben methanesulfonate hydrate]	92.8
CCCCCC=CCC=CCCCCCCCC(=O)NCCO [Anandamide (18:2,n-6)]	99.1
Cl.Oc1ccc2c3c1OC1C(O)CCC4(O)C(C2)N(CC2CCC2)CCC314 (centres undefined) [Nalbuphine hydrochloride]	92.6
CC(=O)NC1CN2CCC(O)C2C(O)C1O (centres undefined) [6-Acetamido-6-deoxy-castanospermine]	97.2
CC1CC(C)C(=O)C(C(O)CC2CC(=O)NC(=O)C2)C1 (centres undefined) [Cycloheximide]	110
COc1ccc(-n2nc(C(F)(F)F)cc2-c2ccc(Cl)cc2)cc1	87.5
CN(C)Cc1c[nH]c2ccccc12 [Gramine]	94.1
CN1CC[C@@]2(C)c3cc(OC(=O)Nc4ccccc4)ccc3N(C)[C@@H]12	106
O=P([O-])(O)C(Cl)(Cl)P(=O)([O-])O.[Na+].[Na+] [Clodronic acid]	93.4
CN(C)C(=O)Oc1cccc([N+](C)(C)C)c1.COS(=O)(=O)[O-]	97.7
